40 molecules from PubChem BioAssay (NCI) can be followed below.

Compounds without any hit were thinned out: in the full panel of roughly 83,000, 20% have a hit.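 Results are percent growth after 48 hours of single-concentration exposure. 100 means growth as in untreated cells, lower positive values show inhibition; negative values down to -100 show cell death.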 Active and inactive are the calls of the source.

For this test, the system named is NCI-H322M lung. The test can be described thus: NCI-60 one-dose screen, 48 h (100 = growth as untreated, 0 = no growth, -100 = all killed). The settings on record: 10 µM unless noted. How it is done:
Growth inhibition of the NCI-H322M human Non-Small Cell Lung tumor cell line is measured as a screen for anti-cancer activity. Cells are grown in 96 well plates and exposed to the test compound for 48 hours. Compounds are tested at a single concentration, which is 10^-5 M for most compounds. The reported endpoint is percent growth (GI% or GIPRCNT), where numbers from 0 - 100% represent growth inhibition, and numbers from -100% - 0 represent cell death. For example, a value of 40 represents 60% growth inhibition. A value of 0 means no net growth occurred over the course of the experiment. A value of -40 indicates 40% of cells at the beginning of the experiment died by the end of the experiment. A value of -100 means all cells are dead at the end of the experiment.
NCI-60 Human Tumor Cell Lines Screen was performed using the standard one-dose NCI protocol, which is described in more detail at https://dtp.cancer.gov/discovery_development/nci-60/default.htm.
Compounds with GIPRCNT values below 10 were considered active. Activity score was based on GIPRCNT using the following formula: […]
Score is 0 for GIPRCNT values of 100 or above, 50 for GIPRCNT values of 0, and 100 for GIPRCNT values of -100.
In the case of `CC[n+]1ccc2c(c1)C(=O)c1nccc3c1c-2nc1ccccc13`, the growth was -16.3% (active).

As for `O=C1c2cc3c(cc2-c2c1c1cc(Cl)c(Cl)cc1c(=O)n2C[C@H](O)CO)OCO3`, the growth was -16% (active).

For `CCOc1ccc(Nc2nc(-c3c(C)nc4ncccn34)cs2)cc1`, the growth is 52.2% (inactive).

On to `N=c1c2ccccc2nc2n1CCCCC2`, for which the growth is 112% (inactive).

Take `OC(c1cccc(C(F)(F)F)c1)c1cnccc1NC1CCCCCC1` (stereo not given): the growth was 46.3% (inactive).

As to `CCOC(=O)c1nc(Nc2cc(C)[nH]n2)c2ccccc2n1`, the growth was 90.7% (inactive).

Regarding `O=c1c2c3c(sc2n2c(CCl)nnc2n1Cc1ccccc1)CCCC3`, the growth is -97% (active).

Regarding `O=C1c2ccccc2-c2nccc3cc(Cl)nc1c23`, the growth was 95.7% (inactive).

On to `O=C1CCc2c(sc3[nH]c(=S)n(Cc4ccccc4)c(=O)c23)C1`, for which the growth is 30.1% (inactive).

For the molecule `O=C(CCCN1CCOCC1)Nc1ccc(Cn2nnc3c2C(=O)c2nnn(Cc4ccc(NC(=O)CCCN5CCOCC5)cc4)c2C3=O)cc1`, the growth was 21% (inactive).

As for `O=C1Nc2c(ccc(Cl)c2Cl)/C1=C/c1cc(Br)c(O)c(Br)c1`, the growth is 90.3% (inactive).

As for `COc1cc(NCCCCN=C(N)N)c2ncccc2c1`, the growth is 73.5% (inactive).

Regarding `O=c1[nH]c(-c2ccccn2)nc2sc3c(c12)CCCCC3`, the growth is 48.5% (inactive).

Turning to `Cn1c2ccccc2c2c3[nH]c(=O)[nH]c(=O)c3c3c4ccccc4n(C)c3c21`, the growth is 51.4% (inactive).

As for `COc1nc2c(cc1S(=O)(=O)c1ccccc1)CCc1c-2cnn1-c1ccc(Cl)cc1`, the growth is 101% (inactive).

As for `COc1ccc(/C(=C/c2ccc3ccccc3c2)c2nn[nH]n2)cc1OC`, the growth was 40.1% (inactive).

As for `COc1cc(-c2nc3ccccc3s2)ccc1NC(=O)COc1ccc(Cl)cc1`, the growth is 71% (inactive).

Consider `COc1cccc(-c2nc3sccn3c2-c2ccnc(NCCCNS(=O)(=O)c3ccccc3)c2)c1`, for which the growth was 69.4% (inactive).

With `CCOC(=O)c1c2ncccc2n2c(=O)n(-c3ccc(Cl)cc3)nnc12`, the growth is 67.1% (inactive).

Consider `COC(=O)C12C3C(=O)N(c4ccc(OC)cc4)C(=O)C3C(c3cn(-c4ccccc4)nc3C)N1[C@H](c1cn(-c3ccccc3)nc1C)[C@@H]1C(=O)N(c3ccc(OC)cc3)C(=O)[C@@H]12` (stereo not given in full), for which the growth is 112% (inactive).

For `O=C(Nc1ccc(CN2CCOCC2)cc1)c1[nH]ncc1Nc1ncnc2sccc12`, the growth was 6.2% (active).

As for `COc1ccc(/C=N\NC(=O)c2ccncc2)cc1O`, the growth is 99.3% (inactive).

In the case of `Nc1c(C(=O)Nc2ccccc2)sc2nc3c(cc12)CN(CCc1ccccc1)CC3`, the growth is 94.2% (inactive).

`COc1ccc(C2Nc3ccccc3-n3cccc32)cc1` (stereo not given): the growth is 97% (inactive).

As to `COCCCNc1nc(NC(=O)c2ccc(F)cc2C)cc(-c2cccnc2)n1`, the growth was 102% (inactive).

Turning to `O=C1C[C@H](Sc2nc(-c3ccc(F)cc3)cc(C(F)(F)F)n2)[C@H]2CO[C@@H]1O2`, the growth is 108% (inactive).

Consider `Cn1c2ccccc2c2c3c(c4c5ccccc5[nH]c4c21)C(=O)N(N)C3=O`, for which the growth was 85.1% (inactive).

In the case of `CC/C=C\C[C@H](F)C/C=C1/C(=O)C=C[C@@H]1C/C=C\CCCC(=O)O`, the growth was 93.6% (inactive).

As to `NS(=O)(=O)c1ccc(Nc2nc3n[nH]c(Nc4ccccc4)c3c(=O)[nH]2)cc1`, the growth is 101% (inactive).

Regarding `CN(C)CCOc1ccc(-c2nc3ccc(-c4nc5ccc(N6CCN(C)CC6)cc5[nH]4)cc3[nH]2)cc1`, the growth was 77.8% (inactive).

Regarding `C[C@@H]1CC[C@@H]2[C@@H]1[C@H](OC(=O)/C=C/c1ccccc1)[C@]1(C3CCCCC3)C[C@@H](OC(=O)CO)[C@@]2(C)O1`, the growth was 92.9% (inactive).

`CNc1nc(C)c(-c2nc(Nc3cccc(S(N)(=O)=O)c3)ncc2F)s1`: the growth was 3.99% (active).

`COc1cc(C(=O)/C=C/c2c(C)n([O-])c3ccc(C)cc3[n+]2=O)cc(OC)c1OC`: the growth is 97.9% (inactive).

As to `O=C1O[C@H]([C@H](O)CO)C(O)=C1O`, the growth was 104% (inactive).

Consider `Brc1cccc(-c2cc(-c3ccc4c(c3)OCCO4)[nH]n2)c1`, for which the growth is 46.2% [25 µM] (inactive).

`COc1cc(NC(N)=NCC(C)(C)COc2ccc(C(F)(F)F)cc2)cnc1C#N`: the growth is 53.1% (inactive).

Consider `O=C(/C=C\c1ccc2ccccc2n1)c1cc(Cl)ccc1O`, for which the growth is 86.1% (inactive).

With `CCOC(=S)SCc1ccc(Cl)cc1`, the growth was 102% (inactive).

For the molecule `CC/C(Cc1ccccc1)=C(/c1ccc(O)cc1)c1ccc(OCCN2CCCC2)cc1`, the growth was -18% (active).

Consider `O=C1/C(=C/c2ccc(Cl)c(Cl)c2)CN(C(=O)CCN2CCC(=NO)CC2)C/C1=C\c1ccc(Cl)c(Cl)c1`, for which the growth is -78.7% (active).
